From the antibiotic and cytotoxicity screens of Wong et al. (2023)
Screen size: about 39,000 compounds; about 3,300 (8.5%) were called active. Many of the other results were omitted from the sample, so actives are more common in it than they were.

Each molecule was assayed on HepG2 (assay: cytotoxicity call (relative viability < 0.9)). Conditions: 10 µM.

| Structure (SMILES) | cytotoxicity call |
| --- | --- |
| O=C1OCC=C[C@H]2O[C@@]34C=CCN(c5ccc(Cl)cc5)C(=O)[C@H]3N(CCCCCCO)C(=O)[C@@H]4[C@@H]12 | inactive |
| O=C(C[C@@H]1CC[C@@H](NC(=O)Cc2ccccn2)[C@@H](CO)O1)NCCCN1CCOCC1 | inactive |
| COc1ccc(C(=O)Nc2ccc(CN3C(=O)[C@]4(O[C@H](CC(=O)N(CCO)Cc5ccccc5)[C@@H]([Si](C)(C)c5ccc(OC)cc5)[C@@H]4C)c4ccccc43)cc2)cc1 | inactive |
| C[C@@H]1CN([C@@H](C)CO)C(=O)c2cccc(NS(C)(=O)=O)c2O[C@@H]1CN(C)C(=O)Nc1ccc(C(F)(F)F)cc1 | inactive |
| Cc1noc(C)c1S(=O)(=O)Nc1ccc2c(c1)C(=O)N([C@H](C)CO)C[C@@H](C)[C@H](CN(C)C(=O)Nc1ccc(C(F)(F)F)cc1)OCCCC[C@@H](C)O2 | active |
| CC(=O)c1ccc2c(c1)N(CCCN1CCN(CCO)CC1)c1ccccc1S2.O=C(O)C=CC(=O)O | inactive |
| c1ccc(-n2ncc3c2ncn2nnnc32)cc1 | inactive |
| COc1ccc([Si](C)(C)[C@@H]2[C@@H](CCn3cc([C@H](O)c4ccccc4)nn3)O[C@]3(C(=O)N(C)c4c(Br)cc(C)cc43)[C@H]2C)cc1 | inactive |
| C[C@@H]1CCCCO[C@H](CN(C)C(=O)NC2CCCCC2)[C@H](C)CN([C@@H](C)CO)C(=O)c2cc(NC(=O)Nc3ccc(C(F)(F)F)cc3)ccc2O1 | inactive |
| COc1ccc([C@@H]2CC=CC[C@H](C)Oc3ccccc3C(=O)N(C)[C@@H](Cc3ccccc3)C(=O)N2)c(OC)c1 | inactive |
| O=S(=O)(O)c1cc(O)ccc1O | active |
| C[C@H](CO)N1C[C@H](C)[C@H](CN(C)Cc2cccc3c2OCCCO3)OCc2cn(nn2)CCCC1=O | inactive |
| Cc1noc(C)c1S(=O)(=O)Nc1ccc2c(c1)C(=O)N([C@H](C)CO)C[C@@H](C)[C@@H](CN(C)Cc1ccc(C(F)(F)F)cc1)OCCCC[C@H](C)O2 | active |
| C[C@@H]1CN([C@@H](C)CO)C(=O)c2cccc(NC(=O)C3CCOCC3)c2O[C@@H]1CN(C)S(=O)(=O)c1ccccc1 | inactive |
| C[C@@H]1CN([C@@H](C)CO)C(=O)Cc2cc(NC(=O)Nc3ccc(C(F)(F)F)cc3)ccc2O[C@@H]1CN(C)Cc1ccc(C(=O)Nc2ccccc2N)cc1 | active |
| C[C@H](CO)N1C[C@H](C)[C@@H](CN(C)Cc2ccc(C(=O)O)cc2)Oc2ncc(C#CCN(C)C)cc2C1=O | inactive |
| C[C@H]1CCCCO[C@@H](CN(C)Cc2ccc3c(c2)OCO3)[C@@H](C)CN([C@@H](C)CO)C(=O)c2cc(NS(=O)(=O)c3ccc(Cl)cc3)ccc2O1 | inactive |
| COCC(=O)N1C[C@H](C)[C@@H](OC)CN(C)C(=O)c2ccc(NC(=O)Nc3ccccc3)cc2OC[C@H]1C | inactive |
| C[C@@H]1CCCCO[C@@H](CN(C)Cc2ccccc2)[C@@H](C)CN([C@@H](C)CO)C(=O)c2cc(NC(=O)Nc3cccc4ccccc34)ccc2O1 | inactive |
| C[C@@H]1CN([C@@H](C)CO)C(=O)c2cccc(NS(=O)(=O)c3ccc(F)cc3)c2O[C@H]1CN(C)CC1CC1 | inactive |
| C[C@@H]1CN([C@@H](C)CO)C(=O)c2cc(NS(=O)(=O)c3ccc(Cl)cc3)ccc2O[C@@H](C)CCCCO[C@H]1CN(C)Cc1ccc(C(=O)O)cc1 | inactive |
| Cn1cnc(CCNC(=O)C[C@H]2CC[C@@H]3[C@H](COC[C@@H](O)CN3C(=O)C3CC3)O2)c1 | inactive |
| C[C@@H]1CN([C@@H](C)CO)C(=O)c2cc(NC(=O)Nc3ccc(C(F)(F)F)cc3)ccc2O[C@H]1CN(C)Cc1ccccc1 | inactive |

| Structure (SMILES) | cytotoxicity call |
| --- | --- |
| CC(C)NC(=O)Nc1ccc2c(c1)C(=O)N([C@H](C)CO)C[C@@H](C)[C@H](CN(C)S(C)(=O)=O)OCCCC[C@H](C)O2 | inactive |
| C[C@@H]1CN([C@@H](C)CO)C(=O)c2cccc(NC(=O)c3cnccn3)c2O[C@H]1CN(C)S(=O)(=O)c1cccs1 | inactive |
| C[C@H](CO)N1C[C@H](C)[C@@H](CN(C)C(=O)Nc2ccc(C(F)(F)F)cc2)OCCCC[C@H](C)Oc2ccc(NC(=O)Nc3ccccc3)cc2C1=O | inactive |
| C[C@@H]1CCCCO[C@@H](CN(C)S(=O)(=O)c2cccs2)[C@@H](C)CN([C@H](C)CO)C(=O)c2cc(NC(=O)CCC(F)(F)F)ccc2O1 | inactive |
| C[C@@H]1CN([C@@H](C)CO)C(=O)c2cccc(NC(=O)Nc3cccc4ccccc34)c2O[C@H]1CN(C)S(=O)(=O)c1ccc(OC(F)(F)F)cc1 | active |
| CCCC(=O)Nc1ccc2c(c1)C(=O)N(C)C[C@H](OC)[C@H](C)CN(Cc1ccc(-c3ccccn3)cc1)[C@@H](C)CO2 | inactive |
| Cc1ccc(S(=O)(=O)Nc2ccc3c(c2)C(=O)N([C@H](C)CO)C[C@H](C)[C@@H](CN(C)S(C)(=O)=O)OCCCC[C@@H](C)O3)cc1 | inactive |
| C[C@@H]1CCCCO[C@H](CN(C)C(=O)Cc2ccccc2)[C@@H](C)CN([C@H](C)CO)C(=O)c2cc(NC(=O)Nc3ccc4c(c3)OCO4)ccc2O1 | inactive |
| C[C@@H]1CCCCO[C@H](CN(C)C(=O)Nc2ccc(F)cc2)[C@@H](C)CN([C@H](C)CO)C(=O)c2cc(NC(=O)NC3CCCCC3)ccc2O1 | inactive |
| Cc1ccc(S(=O)(=O)N(C)C[C@@H]2OCCCC[C@H](C)Oc3ccc(NC(=O)CCC(F)(F)F)cc3C(=O)N([C@H](C)CO)C[C@@H]2C)cc1 | inactive |
| COc1ccc(S(=O)(=O)Nc2ccc3c(c2)C(=O)N([C@H](C)CO)C[C@H](C)[C@@H](CN(C)CC2CCCCC2)OCCCC[C@@H](C)O3)cc1 | inactive |
| Cc1ccc(S(=O)(=O)Nc2cccc3c2O[C@@H](CN(C)Cc2ccc(C(F)(F)F)cc2)[C@@H](C)CN([C@H](C)CO)C3=O)cc1 | inactive |
| CC(C)NC(=O)N(C)C[C@@H]1OCCCC[C@@H](C)Oc2ccc(NC(=O)Nc3ccc(C(F)(F)F)cc3)cc2C(=O)N([C@H](C)CO)C[C@@H]1C | inactive |
| C[C@H]1CN([C@@H](C)CO)C(=O)c2c(c3ccccc3n2C)-c2ccccc2CO[C@@H]1CN(C)Cc1ccc(O)cc1 | inactive |
| Cc1cc(=O)[nH][nH]1 | inactive |
| C[C@@H]1CCCCO[C@H](CN(C)Cc2ccc(C(F)(F)F)cc2)[C@@H](C)CN([C@@H](C)CO)C(=O)c2cc(NC(=O)CCCN(C)C)ccc2O1 | active |
| C[C@H](CO)N1C[C@H](C)[C@H](CN(C)C(=O)[C@H](C)c2ccccc2)OCc2ccccc2-c2c(n(C)c3ccccc23)C1=O | active |
| COc1ccc(NC(=O)Nc2ccc3c(c2)C(=O)N([C@H](C)CO)C[C@@H](C)[C@@H](CN(C)C(=O)c2ccccc2)OCCCC[C@H](C)O3)cc1 | inactive |
| COC1=CC(=O)c2ccccc2C1=O | inactive |
| C[C@H](CO)N1C[C@H](C)[C@H](CN(C)C(=O)Nc2ccc3c(c2)OCO3)Oc2cc(C#Cc3ccncc3)ccc2S1(=O)=O | inactive |
| C[C@@H]1CCCCO[C@H](CN(C)Cc2ccc3c(c2)OCO3)[C@@H](C)CN([C@@H](C)CO)C(=O)c2cc(NS(=O)(=O)c3ccc(Cl)cc3)ccc2O1 | inactive |
| N[C@@H](Cn1ccc(=O)n(Cc2ccccc2C(=O)O)c1=O)C(=O)O | inactive |
| C[C@@H]1CN([C@@H](C)CO)S(=O)(=O)c2ccc(C#Cc3ccncc3)cc2O[C@@H]1CN(C)C(=O)Nc1ccc2c(c1)OCO2 | active |

| Structure (SMILES) | cytotoxicity call |
| --- | --- |
| COc1ccc(NC(=O)N(C)C[C@@H]2Oc3c(NC(=O)C4CCOCC4)cccc3C(=O)N([C@H](C)CO)C[C@@H]2C)cc1 | inactive |
| Cc1ccc(S[C@]2(C(=O)NCCCN(C)C)CC(=O)N(Cc3ccccc3Cl)[C@@H]2c2ccc(CO)cc2I)cc1 | inactive |
| O=C(N/N=C/[C@H](O)[C@@H](O)[C@@H](O)[C@H](O)CO)c1ccccn1 | inactive |
| C[C@H]1CN([C@@H](C)CO)C(=O)c2cccc(NC(=O)Nc3ccc(C(F)(F)F)cc3)c2O[C@H]1CN(C)C(=O)Nc1cccc2ccccc12 | inactive |
| COc1ccc(NC(=O)Nc2ccc3c(c2)C(=O)N([C@@H](C)CO)C[C@@H](C)[C@H](CN(C)C(=O)NC(C)C)OCCCC[C@@H](C)O3)cc1 | inactive |
| COc1ccc(CN(C)C[C@H]2OCCCC[C@H](C)Oc3ccc(NC(=O)Nc4ccc(OC)cc4)cc3C(=O)N([C@H](C)CO)C[C@H]2C)cc1 | active |
| C[C@@H]1CN([C@@H](C)CO)C(=O)c2cc(C#CCN(C)C)cnc2O[C@H]1CN(C)Cc1cccc(C(=O)O)c1 | inactive |
| C[C@H]1CCCCO[C@H](CN(C)S(=O)(=O)c2ccccc2)[C@@H](C)CN([C@@H](C)CO)C(=O)c2cc(NC(=O)Nc3ccc4c(c3)OCO4)ccc2O1 | active |
| COc1ccc(NC(=O)N(C)C[C@@H]2OCCCC[C@@H](C)Oc3ccc(NC(=O)c4ccccc4)cc3C(=O)N([C@H](C)CO)C[C@H]2C)cc1 | active |
| COc1ccc(S(=O)(=O)Nc2cccc3c2O[C@H](CN(C)S(C)(=O)=O)[C@H](C)CN([C@H](C)CO)C3=O)cc1 | inactive |
| Cn1nc(C(=O)O)c2ccccc2c1=O | inactive |
| COc1cccc(S(=O)(=O)N(C)C[C@@H]2Oc3ncc(C#CCC(C)C)cc3C(=O)N([C@H](C)CO)C[C@H]2C)c1 | inactive |
| CCc1nc2ccc(C(=O)NC3CCN(Cc4ccccc4)CC3)cn2c1N(C)CCN1CCOCC1 | inactive |
| C[n+]1cccc(C(=O)O)c1 | inactive |
| COc1ccc(S(=O)(=O)Nc2ccc3c(c2)C(=O)N([C@H](C)CO)C[C@@H](C)[C@H](CN(C)Cc2ccc(Oc4ccccc4)cc2)O3)cc1 | active |
| C[C@@H]1CCCCO[C@H](CN(C)Cc2ccc(C(F)(F)F)cc2)[C@@H](C)CN([C@H](C)CO)C(=O)c2cc(NC(=O)Nc3ccccc3)ccc2O1 | inactive |
| C[C@@H]1CN([C@H](C)CO)C(=O)c2cc(NC(=O)Nc3cccc4ccccc34)ccc2O[C@@H](C)CCCCO[C@@H]1CN(C)Cc1ccccc1 | inactive |
| C[C@H](O)C#Cc1ccc2c(c1)O[C@H](CN(C)C(=O)c1ccncc1)[C@H](C)CN([C@@H](C)CO)S2(=O)=O | inactive |
| Cc1cc(OCCCS(C)(=O)=O)cc(C)c1-c1cccc(COc2ccc3c(c2)OC[C@H]3CC(=O)O)c1 | active |
| C[C@H]1CN([C@@H](C)CO)C(=O)Cc2cc(NC(=O)Nc3ccccc3)ccc2O[C@H]1CN(C)Cc1ccc(C(F)(F)F)cc1 | active |
| Cc1ccc(S(=O)(=O)Nc2ccc3c(c2)C(=O)N([C@@H](C)CO)C[C@@H](C)[C@H](CN(C)Cc2ccc4c(c2)OCO4)OCCCC[C@H](C)O3)cc1 | inactive |
| C[C@@H]1CCCCO[C@H](CN(C)Cc2ccccc2)[C@@H](C)CN([C@@H](C)CO)C(=O)c2cc(NC(=O)Nc3ccc(C(F)(F)F)cc3)ccc2O1 | active |
